# From PubChem BioAssay (NCATS)
# Unmarked numbers belong to inactive results. Results filed as inconclusive are left out. The source made the active and inactive calls. Unless noted, calls come from the whole dose curve; as a rule, active = well fitted activation curve with a large enough effect in the main read-out, with a control signal flat (not every such curve was filed as active); inconclusive = small, poorly fitted or top-dose-only effect, or effect the other way, or a change in a side signal; inactive = flat fitted curve, though single readings scatter.
# Biological target: 3',5'-cyclic-AMP phosphodiesterase 4B (Homo sapiens) (UniProt Q07343)
# Assay: qHTS Assay for Inhibitors of PDE-IV (AID 607); note: % of control where 0% means no effect
# Conditions: HEK293 ACTOne CNG channel cells, membrane potential fluorescence; series mostly up to 22.9 µM; activation (PDE inhibition): at the top concentration
# In short: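 Cell-based read-out of cAMP via a modified cyclic nucleotide-gated channel and membrane potential dye (535/590 nm) in HEK293 cells expressing PDE4 endogenously. Compounds tested up to 22.9 uM final; 100 uM RO 20-1724 reference.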
# Chain of 3',5'-cyclic-AMP phosphodiesterase 4B (Homo sapiens) (Q07343 whole entry, looked up): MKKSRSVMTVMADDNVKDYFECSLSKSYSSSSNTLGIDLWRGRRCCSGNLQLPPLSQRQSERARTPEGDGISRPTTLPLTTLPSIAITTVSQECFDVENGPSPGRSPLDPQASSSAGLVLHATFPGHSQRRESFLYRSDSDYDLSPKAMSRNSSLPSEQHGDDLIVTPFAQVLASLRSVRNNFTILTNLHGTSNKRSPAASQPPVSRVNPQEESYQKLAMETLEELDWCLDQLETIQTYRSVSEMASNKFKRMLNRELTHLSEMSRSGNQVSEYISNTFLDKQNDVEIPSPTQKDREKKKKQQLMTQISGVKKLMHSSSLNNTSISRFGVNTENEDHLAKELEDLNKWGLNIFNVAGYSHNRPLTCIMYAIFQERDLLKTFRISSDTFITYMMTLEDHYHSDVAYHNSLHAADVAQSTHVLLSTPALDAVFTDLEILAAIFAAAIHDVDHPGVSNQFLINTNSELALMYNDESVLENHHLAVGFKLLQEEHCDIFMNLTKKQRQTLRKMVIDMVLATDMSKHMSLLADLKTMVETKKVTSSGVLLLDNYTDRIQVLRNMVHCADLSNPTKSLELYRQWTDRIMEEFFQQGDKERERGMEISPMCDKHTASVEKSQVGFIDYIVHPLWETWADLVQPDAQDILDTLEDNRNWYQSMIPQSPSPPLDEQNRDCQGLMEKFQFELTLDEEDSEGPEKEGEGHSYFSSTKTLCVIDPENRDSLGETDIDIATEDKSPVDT
row,SMILES,activation (PDE inhibition) [%]
1,C[C@H](Br)C(=O)c1ccc2cc(Br)c3ccccc3c2c1,3.05
2,CC(=O)Nc1nc(NC(C)=O)c2[nH]c(CO)nc2n1,0.953
3,COc1cc(-c2[o+]c3cc(O)cc(O)c3cc2O)cc(O)c1O,2.23
4,O=C(O)[C@@H](O)[C@@H](O)[C@H](O)[C@H](O)CO,-2.5
5,Nc1nc2c(ncn2[C@@H]2C=C[C@@H](CO)C2)c(=O)[nH]1,-0.873
6,Cn1c(=S)c2[nH]c(SCCN3CCCC3)nc2n(C)c1=O,-9.75
7,C/C(CC/C(C)=N/O)=N/O,-12.3
8,Oc1ccc(Cn2c(-c3ccc(O)cc3)nc3ccccc32)cc1,3.66
9,NCCNCC1CCNCC1,-9.48
10,CO[C@@H]1/C=C\O[C@]2(C)Oc3c(C)c(O)c4c(O)c(cc(O)c4c3C2=O)NC(=O)/C(C)=C\C=C/[C@H](C)[C@@H](O)[C@H](C)[C@H](O)[C@H](C)[C@H](OC(C)=O)[C@@H]1C,-7.14
11,O=S(=O)(O)c1cc(N=Nc2cccc3ccccc23)c(O)c2ncccc12,-9.15
12,N#[N+]c1ccc(Nc2ccccc2)cc1,1.11
13,COC(=O)N1CCC2(CCCN(Cc3cc(C(F)(F)F)cc(C(F)(F)F)c3)C2)CC1,3.46
14,CC(C)(N)CO[C@H]1C[C@H]2CC[C@@]1(C)C2(C)C,4.91
15,CC(=O)N[C@@H]1CONC1=O,6.89
16,CC1=NN(c2ccc(S(=O)(=O)O)cc2)C(=O)/C1=C\c1ccc(Cl)cc1,-1.03
17,O=C1C(=O)c2ccccc2C(O)=C1C(CCc1ccccc1)C1=C(O)c2ccccc2C(=O)C1=O,-1.74
18,C[N+](C)(N)Cc1csc(-c2ccc(Cl)cc2)n1,-5.07

row,SMILES,activation (PDE inhibition) [%]
1,CC1=NCC[N@@+]1(CCc1ccccc1)Cc1ccccc1,14.2
2,CN(CC(=O)O)Cc1c(O)c(Cl)cc(Cl)c1Cl,0.507
3,O=C(O)CS(=O)c1ccc2c3c(cccc13)C(=O)c1ccccc1-2 (configuration not stated),11
4,O[C@@H](COc1ccc(Cl)cc1Cl)CN1CCCC1,3.73
5,O=S(=O)(c1ccccc1)N1CCC[C@@]2(CCN(Cc3ccccc3)C2)C1,5.49
6,c1ccc([C@H](c2cccc3c2ccc2ccccc23)[C@H](c2ccccc2)c2cccc3c2ccc2ccccc23)cc1,1.2
7,O=C(O)CCc1c2ccc(=O)c(O)c-2oc2c(O)c(O)ccc12,-3.13
8,O=C(O)C1(Nc2ccc(Cl)cc2)CCCC1,7.87
9,O=c1cc(CF)[nH]c(=S)[nH]1,0.0467
10,C[C@@]12CCC(=O)C=C1CC[C@H]1[C@@H]2[C@@H](O)C[C@]2(C)[C@@H]1CC[C@@]2(O)C(=O)CO,7.38
11,O=C(N/N=C\c1ccc2c(c1)CCC2)c1ccccc1O,3.73
12,N[C@@](CCc1ccccc1)(C(=O)O)c1ccccc1,-5.32
13,CC1CCC(O)([C@](C)(C(=O)O)c2ccccc2)CC1 (some centres not stated),5.47
14,C[C@H]1C[C@H]2[C@H]3CCC4=CC(=O)C=C[C@@]4(C)[C@]3(F)[C@H](O)C[C@]2(C)[C@@]1(O)C(=O)COP(=O)(O)O,3.78
15,O=C1Nc2ccccc2C1=Nc1ccc(S(=O)(=O)Nc2nccs2)cc1,5.61
16,N[C@@H](Cc1ccccc1)C(=O)O,1.51
17,C[C@]12CC[C@H]3c4ccc(O)cc4CC[C@@H]3[C@H]1CC[C@@H]2OP(=O)(O)O,5.25
18,O=[N+]([O-])c1ccc(Cl)c(CNc2ncnc3c2ncn3[C@@H]2CCCCO2)c1,1.05

# Biological target: Cytochrome P450 3A4 (Homo sapiens) (UniProt P08684)
# Assay: qHTS Assay for Activators of Cytochrome P450 3A4 (AID 885; active = well fitted curve in the direction sought with a large enough effect; an effect the other way counts as inactive or inconclusive; note: nearly all actives have a fitted effect of over 65% in size)
# Conditions: recombinant CYP3A4, Luciferin-PPXE luminescence, 60 min; series mostly up to 11.4 µM; activity change, positive = activation: at the top concentration
# In short: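 Signal was normalized against complete inhibition by 57 uM ketoconazole. The reaction used 20nM CYP3A4 with 25uM Luciferin-PPXE, 10-min compound preincubation and a 60-min NADPH-supported step at RT.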
# Chain of Cytochrome P450 3A4 (Homo sapiens) (P08684 whole entry, looked up): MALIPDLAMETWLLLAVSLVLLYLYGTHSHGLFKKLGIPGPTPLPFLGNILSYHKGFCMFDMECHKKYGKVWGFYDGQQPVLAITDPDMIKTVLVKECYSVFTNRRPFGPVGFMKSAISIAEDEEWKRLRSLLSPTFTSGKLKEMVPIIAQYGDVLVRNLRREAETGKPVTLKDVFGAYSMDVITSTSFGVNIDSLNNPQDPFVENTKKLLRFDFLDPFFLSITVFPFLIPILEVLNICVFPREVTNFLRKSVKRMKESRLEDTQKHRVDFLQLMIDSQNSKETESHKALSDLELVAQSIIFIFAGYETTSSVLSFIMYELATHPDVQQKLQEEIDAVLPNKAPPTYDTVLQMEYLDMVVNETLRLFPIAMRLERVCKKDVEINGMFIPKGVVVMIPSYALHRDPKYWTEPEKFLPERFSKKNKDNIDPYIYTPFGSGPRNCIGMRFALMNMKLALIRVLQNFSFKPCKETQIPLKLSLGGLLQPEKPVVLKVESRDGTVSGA
row,SMILES,"activity change, positive = activation"
1,COc1ccc(C(=O)N2CCC3(CCCN(C(=O)Nc4cccc(F)c4)C3)CC2)cc1,-85.6% [at 57.1 µM]
2,CO[C@@H]1/C=C\O[C@]2(C)Oc3c(C)c(O)c4c(O)c(cc(O)c4c3C2=O)NC(=O)/C(C)=C\C=C/[C@H](C)[C@@H](O)[C@H](C)[C@H](O)[C@H](C)[C@H](OC(C)=O)[C@@H]1C,-56.6%
3,O=C(O)CS(=O)c1ccc2c3c(cccc13)C(=O)c1ccccc1-2 (configuration not stated),-64.2%
4,O=S(=O)(c1ccccc1)N1CCC[C@@]2(CCN(Cc3ccccc3)C2)C1,-53.3% [at 57.1 µM]

# Biological target: Cytochrome P450 2D6 (Homo sapiens) (UniProt P10635)
# Assay: qHTS Assay for Inhibitors and Substrates of Cytochrome P450 2D6 (AID 891; active = well fitted curve in the direction sought with a large enough effect; an effect the other way counts as inactive or inconclusive; note: potency is the fitted concentration of half-maximal effect; nearly all actives have a fitted effect of over 60% in size)
# Conditions: recombinant CYP2D6, luciferin-ME EGE luminescence; series mostly up to 11.4 µM; activity change, negative = inhibition: at the top concentration
# In short: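 Human CYP2D6 (5 nM) with 30 uM Luciferin-ME EGE (at Km) in 100 mM KPO4, compound preincubated 10 min, then NADPH regeneration system for 60 min at room temperature. Luciferin read by luminescence; normalized to 1.43 uM quinidine.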
# Chain of Cytochrome P450 2D6 (Homo sapiens) (P10635 whole entry, looked up): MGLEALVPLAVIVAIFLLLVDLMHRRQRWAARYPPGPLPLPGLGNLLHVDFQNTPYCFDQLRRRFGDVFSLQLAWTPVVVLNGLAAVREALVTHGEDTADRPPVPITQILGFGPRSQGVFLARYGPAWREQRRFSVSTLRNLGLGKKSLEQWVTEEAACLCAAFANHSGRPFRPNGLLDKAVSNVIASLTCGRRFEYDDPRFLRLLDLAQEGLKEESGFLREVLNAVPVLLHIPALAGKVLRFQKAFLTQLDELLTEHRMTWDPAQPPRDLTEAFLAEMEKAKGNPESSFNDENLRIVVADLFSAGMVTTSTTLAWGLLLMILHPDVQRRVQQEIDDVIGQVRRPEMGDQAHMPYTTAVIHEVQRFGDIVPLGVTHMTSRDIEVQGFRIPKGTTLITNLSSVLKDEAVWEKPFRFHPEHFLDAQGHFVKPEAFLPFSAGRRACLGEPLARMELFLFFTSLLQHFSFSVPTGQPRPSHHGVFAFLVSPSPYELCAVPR
row,SMILES,Potency
1,Clc1ccc(CN2CCCN(Cc3ccc(Cl)cc3)C2c2cc3ccccc3c3ccccc23)cc1,199 nM (active)
2,CC1=NCC[N@@+]1(CCc1ccccc1)Cc1ccccc1,50.1 nM (active)
3,O[C@@H](COc1ccc(Cl)cc1Cl)CN1CCCC1,316 nM (active)

# Test system: not listed separately
# Assay: qHTS Assay for Identification of Small Molecule Agonists for Hypoxia Response Element Signaling Pathway (AID 914; active = well fitted activation curve with a large enough effect in the signal ratio, with a control signal flat, not every such curve was filed as active; the % refers to the signal ratio; note: % of control where 0% means no effect)
# Conditions: ME-180 (cervical carcinoma) HRE-bla reporter, beta-lactamase ratio, CoCl2, 17 h; activation: stronger effect = higher value
# In short: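 Positive modulation of EC50 CoCl2-induced hypoxia response element signaling is measured in ME-180 cells with a beta-lactamase reporter. Compounds are titrated, incubation runs 17 hours, and %Activity derives from the blue/green ratio.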
row,SMILES,activation [%]
1,COc1ccc(C(=O)N2CCC3(CCCN(C(=O)Nc4cccc(F)c4)C3)CC2)cc1,-19.5
2,O=C(O)C1(Nc2ccc(Cl)cc2)CCCC1,0.664
3,C[C@]12CC[C@H]3c4ccc(O)cc4CC[C@@H]3[C@H]1CC[C@@H]2OP(=O)(O)O,11.8

# Biological target: ATP-dependent 6-phosphofructokinase (Trypanosoma brucei brucei) (UniProt O15648)
# Assay: qHTS Assay to Find Inhibitors of T. brucei phosphofructokinase: hit validation (AID 492961; active = well fitted curve in the direction sought with a large enough effect; an effect the other way counts as inactive or inconclusive;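 note: luminescence reports ADP formed as PFK phosphorylates fructose-6-phosphate with ATP; % is set by controls: 0 for no effect and ±100 for the full control effect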)
# Conditions: T. brucei PFK, ADP-Glo luminescence; series mostly up to 51.4 µM; activity change, negative = inhibition: at the top concentration
# In short: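 Measures ADP output of PFK (1.25 nM) at 0.1 mM ATP, 0.5 mM F6P, pH 8.0 TEA buffer with 5 mM MgCl2. No-enzyme wells define full inhibition; uninhibited enzyme wells define zero.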
# Chain of ATP-dependent 6-phosphofructokinase (Trypanosoma brucei brucei) (O15648 whole entry, looked up): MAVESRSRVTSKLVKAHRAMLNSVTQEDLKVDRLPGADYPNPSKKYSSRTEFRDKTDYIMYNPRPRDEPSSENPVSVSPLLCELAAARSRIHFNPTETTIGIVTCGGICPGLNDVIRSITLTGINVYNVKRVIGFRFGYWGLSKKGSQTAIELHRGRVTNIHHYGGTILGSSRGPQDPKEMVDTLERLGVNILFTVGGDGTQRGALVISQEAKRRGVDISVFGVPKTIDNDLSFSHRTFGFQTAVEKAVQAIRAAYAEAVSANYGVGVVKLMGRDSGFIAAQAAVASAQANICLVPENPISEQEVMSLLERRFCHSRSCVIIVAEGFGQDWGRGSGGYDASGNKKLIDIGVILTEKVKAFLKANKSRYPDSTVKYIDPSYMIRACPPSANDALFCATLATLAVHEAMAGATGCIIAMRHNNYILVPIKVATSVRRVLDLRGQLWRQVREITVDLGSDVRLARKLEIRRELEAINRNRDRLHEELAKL
row,SMILES,"activity change, negative = inhibition [%]"
1,O=C(O)[C@@H](O)[C@@H](O)[C@H](O)[C@H](O)CO,6.8
2,N[C@@H](Cc1ccccc1)C(=O)O,5
3,C[C@]12CC[C@H]3c4ccc(O)cc4CC[C@@H]3[C@H]1CC[C@@H]2OP(=O)(O)O,0.235

# Biological target: Ubiquitin carboxyl-terminal hydrolase 1 (Homo sapiens) (UniProt O94782)
# Assay: Inhibitors of USP1/UAF1: Pilot qHTS (AID 504865; active = well fitted curve in the direction sought with a large enough effect; an effect the other way counts as inactive or inconclusive;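 note: rhodamine fluorescence freed from ubiquitin-rhodamine substrate followed over time; top concentration of the series differs between compounds; % is set by controls: 0 for no effect and ±100 for the full control effect; nearly all actives have a fitted effect of over 35% in size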)
# Conditions: purified USP1/UAF1, Ub-rhodamine cleavage fluorescence; series mostly up to 114 µM; activity change, negative = inhibition: at the top concentration
# In short: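 Kinetic fluorescence assay: 1nM USP1/UAF1, 15 min compound preincubation, then 150nM Ub-Rho; 480/540 nm.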
# Chain of Ubiquitin carboxyl-terminal hydrolase 1 (Homo sapiens) (O94782 whole entry, looked up): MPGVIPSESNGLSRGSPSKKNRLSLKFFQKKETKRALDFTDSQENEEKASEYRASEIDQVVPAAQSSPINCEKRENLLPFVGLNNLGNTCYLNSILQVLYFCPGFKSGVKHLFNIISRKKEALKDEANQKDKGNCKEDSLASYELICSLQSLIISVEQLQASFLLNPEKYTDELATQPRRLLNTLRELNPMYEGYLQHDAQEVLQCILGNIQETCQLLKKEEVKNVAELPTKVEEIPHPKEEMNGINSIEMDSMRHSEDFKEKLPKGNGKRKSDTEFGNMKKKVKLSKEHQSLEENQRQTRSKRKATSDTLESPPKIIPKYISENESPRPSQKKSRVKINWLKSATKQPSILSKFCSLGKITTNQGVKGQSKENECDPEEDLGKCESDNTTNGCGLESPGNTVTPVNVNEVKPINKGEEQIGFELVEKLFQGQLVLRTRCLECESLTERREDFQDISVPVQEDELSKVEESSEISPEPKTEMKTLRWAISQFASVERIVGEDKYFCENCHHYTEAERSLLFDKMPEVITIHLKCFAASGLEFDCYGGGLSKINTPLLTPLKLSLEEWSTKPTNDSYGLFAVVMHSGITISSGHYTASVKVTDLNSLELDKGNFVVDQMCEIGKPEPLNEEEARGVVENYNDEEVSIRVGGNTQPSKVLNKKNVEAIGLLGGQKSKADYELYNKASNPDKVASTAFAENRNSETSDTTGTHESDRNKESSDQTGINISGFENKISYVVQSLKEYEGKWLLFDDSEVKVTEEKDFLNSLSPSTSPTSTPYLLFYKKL
row,SMILES,"activity change, negative = inhibition [%]"
1,O=C(O)[C@@H](O)[C@@H](O)[C@H](O)[C@H](O)CO,-4.56
2,N[C@@H](Cc1ccccc1)C(=O)O,-5.79
3,C[C@]12CC[C@H]3c4ccc(O)cc4CC[C@@H]3[C@H]1CC[C@@H]2OP(=O)(O)O,1.54
